Assay results from PubChem BioAssay (NCI).
Compounds without any hit were thinned out: in the full panel of roughly 79,000, 15% have a hit. A number with no mark means an inactive call. Active and inactive are the calls of the source. Cut-off read from the data, not from the text of the source: active = growth inhibition above about 70%; inactive = the rest.

Assay: NCI Yeast Anticancer Drug Screen. Data for the sgs1 strain (AID 173);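 note: 0% = growth of vehicle-only control cultures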
Conditions: S. cerevisiae sgs1 mutant, at 33.0 µM, active compounds read high
Summary of the method: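 Relative growth inhibition, referenced to vehicle, was determined in a yeast strain with a defined alteration affecting DNA damage repair or cell cycle control after compound exposure.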

Row | Structure (SMILES) | growth inhibition
1 | c1ccc(-c2cc(C3CO3)c3ccccc3n2)cc1 (stereo not drawn) | 80% (active)
2 | S=C1C(=Nc2ccccc2)N(c2ccccc2)/C(=N\c2ccccn2)N1c1ccccc1 | 99% (active)
3 | CCC(OC(C)=O)C1CC(C(C)C)CCC1C (stereo not drawn) | 18%
4 | CC(C)=CCc1c2c(c(O)c3c(=O)c(-c4ccc(O)c(O)c4)coc13)C=CC(C)(C)O2 | 91% (active)
5 | O=C(NC(N1CCN(c2cc3c(cc2F)c(=O)c(C(=O)O)cn3C2CC2)CC1)(C(F)(F)F)C(F)(F)F)c1ccccc1 | 29%
6 | Fc1cc(F)c(F)c(S)c1F | 54%
7 | COc1ccc2cc3c4cc5c(cc4cc[n+]3cc2c1OC)OCO5 | 96% (active)
8 | CCCCCCCCNCCCCCCCC | 97% (active)
9 | Nc1cc(Cl)ccc1Nc1ccccc1 | 4%
10 | O=C(/C(=C/c1ccc(O)cc1)c1ccccc1)c1ccccc1 | 98% (active)
11 | O=Cc1ccccc1C=O | 2%
12 | C1=CCN([B-](c2ccccc2)[C+]2CCCCC2)C=C1 | 92% (active)
13 | CC/C(=C(\c1ccccc1)c1ccc(OCC[N+](C)(C)C)cc1)c1ccccc1 | 99% (active)
14 | O=S(=O)(c1cccc(C(F)(F)F)c1)N1c2ccccc2-n2cccc2C1c1cccnc1 (stereo not drawn) | 92% (active)
15 | Nc1ccc2c(c1)C(=O)c1c(F)cccc1-2 | 10%
16 | CN(C)/C(=N/C(=S)Nc1ccccc1)SCc1ccccc1 | 25%
17 | CCN(CC)C(=S)N/N=C(\C)c1ccccc1O | 97% (active)
18 | CC(C)OC(=O)NNc1cc(Cl)ccc1Cl | 44%
19 | CC(C)CCC[C@@H](C)[C@H]1CC[C@H]2[C@@H]3CC[C@H]4C[C@H](N)CC[C@]4(C)[C@H]3CC[C@]12C | 6%
20 | O=C1c2ccccc2-c2ccc(N=Cc3ccccc3)cc21 | 19%

Same assay, conditions: S. cerevisiae sgs1 mutant, at 100.0 µM, active compounds read high

Row | Structure (SMILES) | growth inhibition
21 | COc1ccc2nc3cccc([N+](=O)[O-])c3c(NCCNCCN(C)C)c2c1 | 2%
22 | Cc1cccc(/C=N/NC(=S)NC2CCCCC2)n1 | 29%
23 | COC(=O)C(=O)c1c(-c2ccc(Cl)c(Cl)c2)[nH]c2[nH]n(-c3ccccc3)c(=O)c2c1=O | 65%
24 | c1ccc([P+](CCN2Cc3ccccc3C2)(c2ccccc2)c2ccccc2)cc1 | 96% (active)
25 | Cc1cc(C)c2[s+]snc2c1 | 36%
26 | CC(C)(Br)C(=O)/C=C/c1ccccc1 | 80% (active)
27 | Cc1ccc(S(=O)(=O)NC(=O)C2C(=O)CC3(CCCCC3)CC2=O)cc1 | 79% (active)
28 | NC(=S)N1N=C2c3ccccc3CC[C@H]2[C@@H]1c1ccc(Cl)cc1 | 91% (active)
29 | O=[N+]([O-])/C=C/c1cc2ccc3ccccc3c2[nH]1 | 92% (active)
30 | O=C1C(=C2CCCC2)CCC1CN1CCCCC1 (stereo not drawn) | 97% (active)
31 | OC(CC(O)(C(F)(F)F)C(F)(F)F)c1ccc(C(O)CC(O)(C(F)(F)F)C(F)(F)F)cc1 (stereo not drawn) | 99% (active)
32 | COc1cc2c(cc1OC)[C@@H](Nc1ccc(C#N)cc1)C1COC(=O)[C@@H]1C2c1cc(OC)c(O)c(OC)c1 (stereo partly drawn) | 85% (active)
33 | O=c1cccccc1[O-].O=c1cccccc1[O-].O=c1cccccc1[O-].[Eu+3] | 98% (active)
34 | O=C1c2ccccc2C(=O)c2sc(Nc3ccccc3Cl)nc21 | 97% (active)
35 | NC(CCCCCCCCCCCCC(N)C(=O)c1ccccc1)C(=O)c1ccccc1 (stereo not drawn) | 95% (active)
36 | CC1=C(C)C(=O)C2=C(OCCO2)C1=O | 88% (active)
37 | c1ccc(-c2cc(C3CO3)c3ccccc3n2)cc1 (stereo not drawn) | 98% (active)
38 | S=C1C(=Nc2ccccc2)N(c2ccccc2)/C(=N\c2ccccn2)N1c1ccccc1 | 94% (active)
39 | CCC(OC(C)=O)C1CC(C(C)C)CCC1C (stereo not drawn) | 95% (active)
40 | CC(C)=CCc1c2c(c(O)c3c(=O)c(-c4ccc(O)c(O)c4)coc13)C=CC(C)(C)O2 | 85% (active)
41 | O=C(NC(N1CCN(c2cc3c(cc2F)c(=O)c(C(=O)O)cn3C2CC2)CC1)(C(F)(F)F)C(F)(F)F)c1ccccc1 | 58%
42 | Fc1cc(F)c(F)c(S)c1F | 98% (active)
43 | COc1ccc2cc3c4cc5c(cc4cc[n+]3cc2c1OC)OCO5 | 98% (active)
44 | CCCCCCCCNCCCCCCCC | 97% (active)
45 | Nc1cc(Cl)ccc1Nc1ccccc1 | 89% (active)
46 | O=C(/C(=C/c1ccc(O)cc1)c1ccccc1)c1ccccc1 | 93% (active)
47 | O=Cc1ccccc1C=O | 72% (active)
48 | C1=CCN([B-](c2ccccc2)[C+]2CCCCC2)C=C1 | 99% (active)
